# Data published in publication PMC5540273 (PLoS ONE, 2017).
# Tested on: AAK1
# 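Also: kd values determined as follow-up on hits from a single-replicate KINOMEscan panel screen.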
row,SMILES,Kd [nM]
1,Cc1cccc(-c2nc(C)cc(Nc3ccncc3)n2)n1 [GSK257997],> 10000
2,COc1ccc(Nc2nccc(NCCNC(=O)Nc3ccccc3F)n2)cc1 [GSK1379901],> 10000
3,Cc1cc(-c2ccc3c(c2)CC[C@@H](N[C@@H](C)c2ccccc2)C3)cnc1N.Cl [GW412617],3600
4,O=C(Nc1n[nH]c2cc(-c3cccc(F)c3F)ccc12)C1CC1 [SB-733894],2100
5,CN1C(=O)C(Nc2ccc(Cl)c(C(=O)O)c2)=C(c2ccc(Cl)cc2)C1=O [SB-404290],> 10000

# Tested on: ABL1-nonphosphorylated
row,SMILES,Kd [nM]
1,O=C(Nc1ccccc1)Nc1cccc(Oc2ccc3nccn3n2)c1,140
2,COc1ccc(Nc2nccc(-c3cccc(NC(=O)c4cc5cc(F)ccc5[nH]4)c3)n2)cc1 [GSK1229782],100
3,CC(=O)Nc1nc2cnc(Nc3cc(NC(=O)c4cccc(CCC#N)c4)ccc3C)nc2s1,> 10000
4,Cc1ccccc1-n1cnc2c(N)ncnc21 [SKF-97510],> 10000
5,Cc1cccc(-c2nc(-c3ccc(S(C)(=O)=O)cc3)sc2-c2ccnc(NCCc3ccccc3)c2)c1,330

# Tested on: ACVR1B
row,SMILES,Kd [nM]
1,COc1ccc2nc(-c3cccc(C)n3)nc(Nc3ccncc3)c2c1 [GSK204919],150
2,Cc1cccc(-c2nc(Nc3ccncc3)c3ccccc3n2)n1 [GW855857],3.3
3,Cc1csc(-c2nc(Nc3ccncc3)c3ccccc3n2)n1 [GW869640],39
4,Cc1cccc(-c2nc(Nc3cccc(C(N)=O)c3)c3ccccc3n2)n1 [GW876019],1600
5,Cc1cccc(-c2cc(Nc3ccncc3)c3ccccc3n2)n1 [GSK223675],31
6,Cc1cccc(-c2nc(Nc3ccc4[nH]ncc4c3)c3ccccc3n2)n1 [GW857175],54
7,Cc1ccc(NC(=O)Nc2cccc(C(F)(F)F)c2)cc1 [GSK955403],> 10000
8,Cl.c1ccc(-c2n[nH]cc2-c2ccnc(-c3ccc(CN4CCOCC4)cc3)c2)nc1 [GW776245],180

# Tested on: ACVR2B
row,SMILES,Kd [nM]
1,Fc1cccc(COc2nnc(-c3ccc4c(c3)CCO4)o2)c1,> 10000
2,Cc1c(O)cccc1Nc1ccnc2ccc(C(F)(F)F)cc12.Cl [GW466413],240
3,Fc1cc(Cl)ccc1Nc1ccnc2cc(I)ccc12 [GW551191],110
